Source: PubChem BioAssay
BAZ2B inh: qHTS Assay for Inhibitors of BAZ2B | Bromodomain adjacent to zinc finger domain protein 2B (Homo sapiens), Q9UIF8 | AlphaScreen BAZ2B-H3K14Ac peptide displacement | Potency, µM (titrated, usually from 114 µM), for the others: at the top dose activity change, negative = inhibition, actives largely listed as inhibitors | actives 4.4% (n = 360,000) | AID 504333, 2011; further: on the % scale 0 is the no-effect control and ±100 the full control effect; nearly all actives have a fitted effect of over 60% in size
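AlphaScreen displacement: compounds (up to 110uM) incubated 30 min at room temperature with a preformed 50 nM BAZ2B/50 nM biotinylated H3K14Ac peptide complex in PBS pH 7.4 with Tween-20. Donor and acceptor beads at 10 ug/mL final added, 20 min light-protected before reading.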
HP1b binding inh: HTS for Inhibitors of HP1-beta Chromodomain Interactions with Methylated Histone Tails; Chromobox protein homolog 1 (Homo sapiens), P83916; AlphaScreen HP1-beta / biotin-H3K9me3 peptide binding; Potency, µM (titrated, usually from 114 µM), for inactives: at the highest dose activity change, negative = inhibition, most hits filed as inhibitors; actives 0.56% (n = 390,000); AID 540317, 2011; further: nearly all actives have a fitted effect of over 70% in size
Target sequence (P83916 whole entry, looked up): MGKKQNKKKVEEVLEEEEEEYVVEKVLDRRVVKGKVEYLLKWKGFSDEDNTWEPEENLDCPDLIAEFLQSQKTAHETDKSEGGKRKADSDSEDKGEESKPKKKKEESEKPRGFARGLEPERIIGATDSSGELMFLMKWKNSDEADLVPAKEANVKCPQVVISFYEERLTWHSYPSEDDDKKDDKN
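AlphaScreen: HP1-beta (50 nM) preformed 30 min with biotin-H3(1-18)K9me3 peptide (50 nM) in PBS pH 7.4, 0.01% Tween-20. Compound added for 30 min at RT, then streptavidin donor/nickel chelate acceptor beads (10 ug/mL) for 30 min.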
G9a block: qHTS Assay for Inhibitors of Histone Lysine Methyltransferase G9a; Histone-lysine N-methyltransferase EHMT2 (Homo sapiens), Q96KQ7; G9a H3K9 monomethylation, AlphaScreen, 2 h; Potency, µM (highest dose often 102 µM), inactives show at the highest dose activity, negative = inhibition, hits mostly inhibitors; actives 8.8% (n = 350,000); AID 504332, 2011; further: on the % scale 0 is the no-effect control and ±100 the full control effect; nearly all actives have a fitted effect of over 75% in size
Target sequence (Q96KQ7 913-1193 limits assumed): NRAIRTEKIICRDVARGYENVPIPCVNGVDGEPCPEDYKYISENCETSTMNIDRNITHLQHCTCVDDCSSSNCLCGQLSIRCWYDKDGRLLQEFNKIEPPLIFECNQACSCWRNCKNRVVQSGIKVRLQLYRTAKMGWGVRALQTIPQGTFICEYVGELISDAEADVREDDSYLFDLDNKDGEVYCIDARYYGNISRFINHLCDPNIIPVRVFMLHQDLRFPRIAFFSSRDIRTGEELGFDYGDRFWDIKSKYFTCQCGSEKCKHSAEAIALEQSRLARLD
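Signal arises when biotinylated H3K9 peptide, once monomethylated, bridges streptavidin donor and antibody-captured acceptor beads. Enzyme at 20 nM was preincubated 15 min with test compounds; peptide 500 nM and SAM 20 uM then reacted for 2 h.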
GLS inh: qHTS for Inhibitors of Glutaminase (GLS); Glutaminase kidney isoform, mitochondrial (Homo sapiens), O94925; Potency, µM (highest dose often 45.5 µM), for inactives: at the highest dose activity change, negative = inhibition, hits mostly inhibitors; GLS enzymatic activity, qHTS titration; actives 0.21% (n = 410,000); AID 624170, 2012; further: on the % scale 0 is the no-effect control and ±100 the full control effect
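Compounds were pin-transferred onto hKGA, after which L-glutamine (1 mM solution) and a detection mix of glutamate oxidase, HRP and Amplex Red were added. Initial and 30 min RT fluorescence reads were collected.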
JMJD2A Tudor inh: qHTS Assay for Inhibitors of JMJD2A-Tudor Domain | Lysine-specific demethylase 4A (Homo sapiens), O75164 | AlphaScreen JMJD2A-Tudor / H3K4me3 peptide binding | Potency, µM (top dose mostly 114 µM), for inactives: at the top dose activity change, negative = inhibition, usual class: inhibitors | actives 4.4% (n = 390,000) | AID 504339, 2011; further: on the % scale 0 is the no-effect control and ±100 the full control effect; nearly all actives have a fitted effect of over 50% in size
* marks the source's active call; other numbers are inactive results; ? = inconclusive; . = not tested or not shown; ! = not confirmed by another sample; [ ] = dose if it differs, or a comment. Rows were chosen to be rich in hits. Some 10% of all compounds tested hit in one or more screens of this group. The call rests on the fitted dose curve; in most records, active means well fitted curve in the direction sought with a large enough effect; inconclusive means small, poorly fitted or top-dose-only effect, or another doubt; inactive means no such curve, though single readings can be large; an effect the other way counts as inactive or inconclusive. Potency means the concentration at half of the fitted maximal effect.

SMILES | BAZ2B inh | HP1b binding inh | G9a block | GLS inh | JMJD2A Tudor inh
COc1ccc(S(=O)(=O)N2CCN(c3ccccc3F)CC2)cc1-c1noc(C)n1 | 56µM* | 85% | 0.5µM* | 4% | -14%
CCCCC/C=C\C/C=C\C/C=C\C/C=C\CCCC(=O)O[C@@H](CO)COCCCCCCCCCCCCCCCC | . | . | 9%[59 µM] | . | .
O=C(Cc1cccs1)NC1(C(=O)NC2CCCC2)CCCCC1 | 1% | 45% | 8%[59 µM] | -5% | -7%
Clc1cccc(OCCN2CCCC2)c1 | -1% | 26% | ? | 4% | -10%
CCSc1ncc(/C=N/Nc2ccc([N+](=O)[O-])cc2)n1C | -8% | 2% | ? | -8% | 8%
NC(=O)c1ccc(N=Nc2c(-c3ccccc3)[nH]n(-c3ccccc3)c2=O)cc1 | . | . | -35% | . | .
COc1ccc(S(=O)(=O)NCC(c2ccc(N(C)C)cc2)N2CCOCC2)cc1 (centres undefined) | -31% | 11% | -25%[12.7 µM] | 25% | -23%
S=c1[nH]nc(C2CCCCC2)n1/N=C/c1c(Cl)cccc1Cl | -29% | 17% | 3.5µM* | ? | -10%
Cc1cccc(C)c1OCCN1CCCC1 | ? | ? | 25µM* | 5% | 25µM*
CCc1nn2c(=O)cc(COC(=O)c3cccs3)nc2s1 | -13% | 61% | 4%[59 µM] | -7% | -12%
Fc1ccc(Nc2ncnc3c2nc2n3CCCCC2)c(F)c1 | -2% | 11% | 1%[59 µM] | 8% | -10%
S=C(NCCN1CCOCC1)C(=S)NCCN1CCOCC1 | . | 4%[57 µM] | . | 9% | ?
COc1cccc(NC2=CC(c3ccc(C(C)C)cc3)N(c3cccc(OC)c3)C2=O)c1 (centres undefined) | ? | -13% | ? | 14% | -34%
Cc1cccc(CS(=O)(=O)c2nnc([C@H](Cc3ccccc3)NC(=O)OC(C)(C)C)o2)c1 | 4% | 67% | 10µM* | -6% | -4%
CCCCCCCCCCCCCCCC(=O)OC[C@H](O)[C@H]1OC[C@@H](O)[C@@H]1O | . | . | 0%[12.7 µM] | -2% | .
CCCCC/C=C/C=C1/C(=O)C=C[C@@H]1C/C=C\CCCC(=O)O | . | . | 22µM*! | . | .
Cc1ccc(Cn2c(CNC(=O)c3cccc(C)c3)nc3ccccc32)cc1 | -9% | 38% | -3%[59 µM] | 2% | -9%
CCN1CCN(Cc2c(O)ccc3c2O/C(=C\c2ccc(C)cc2)C3=O)CC1 | ? | 35% | -11% | 17% | -14%
COc1cccc(CCc2nnc(N)s2)c1 | -3% | 8% | 79µM* | 4% | -4%
O=C1CCCCC1C(O)(C(=O)c1ccccc1)c1ccccc1 (centres undefined) | . | . | . | -6% | .
Cc1nnc(SCC2=C(C(=O)O)N3C(=O)C(NC(=O)C(C)n4nc(C(F)(F)F)cc4C)C3SC2)s1 (centres undefined) | 50µM* | 25% | ? | -13% | 63µM*
O=C(c1ccc(OC2CCN(Cc3ccccn3)CC2)cc1)N1CCCCO1 | -11% | 44% | -28% | 0% | 1%
COc1cc(Nc2nc(-c3ccccc3)c3cc(C)ccc3n2)cc(OC)c1OC | ? | -23% | 40µM* | -5% | ?
O=C(c1ccccc1)c1ccc(OCC(O)CNCc2ccc(Cl)cc2)cc1 (centres undefined) | 56µM* | ? | ? | -3% | 20µM*
COc1ccccc1N1CCN(C(=O)c2ccc(Cl)c(S(=O)(=O)NCc3ccco3)c2)CC1 | -31% | 9% | -28%[59 µM] | 20% | -25%
COc1ccccc1OCC(=O)N1CCN(S(=O)(=O)c2ccc(Cl)cc2)CC1 | 9% | 25% | 45µM* | 1% | 3%
